NPC1 prom act: NPC1 promoter activation. Huh7 NPC1 promoter luciferase reporter, 24 h. Potency, µM (highest dose often 9.22 µM), hits mostly activators. 320,000 tested, 2.4% active; further: nearly all actives have a fitted effect of over 60% in size
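Luminescence from an NPC1 promoter-driven luciferase reporter in stably transfected Huh7 cells was measured after 24 h compound treatment at 37 °C, followed by 10 min ambient incubation with luciferase detection reagent.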
Rab9 promoter act: activates the Rab9 promoter. 320,000 tested, 2.8% active. Huh7 Rab9 promoter-luciferase reporter, luminescence, 24 h. Potency, µM (titrated, usually from 9.22 µM), hits mostly activators; further: nearly all actives have a fitted effect of over 60% in size
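Rab9 promoter-driven luciferase in stably transfected Huh7 cells; 1500 cells/well rested 2 h, exposed to compound in DMSO for 24 h at 37 °C, 5% CO2. Luminescence read 10 min after adding luciferase reagent at ambient temperature.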
Luc counter: blocks Kinase-Glo luciferase, a counter-screen artifact. Kinase-Glo luciferase, ATP luminescence, 8 min. Potency, µM (series often up to 38.3 µM), actives largely listed as inhibitors. 200,000 tested, 0.28% active; further: nearly all actives have a fitted effect of over 60% in size
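Compound is pinned into ATP-containing buffer (10 uM ATP, imidazole pH 7.2, 7 mM MgCl2). Kinase-Glo luciferase reagent is then added. Light output is recorded following an 8-min room-temperature incubation.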
SMN2 splice up: enhancers of SMN2 splice variant expression; HEK293 SMN2-luciferase splicing reporter, luminescence, 30-36 h; Potency, µM (titrated, usually from 46.1 µM), most hits filed as activators; 210,000 tested, 2.8% active; AID 1458; further: nearly all actives have a fitted effect of over 55% in size
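HEK293 cells carry an SMN2 minigene-luciferase reporter in which exon 7 inclusion puts luciferase in frame. Cells were seeded at 2000 cells/well, attached for 10-12 hours, then exposed to compounds for 30-36 hours at 37C before ONE-Glo luminescence.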
FLuc counter: firefly luciferase modulation, counter-screen for miR-21 project | P08659 | purified FLuc, Km substrates, luminescence inhibition | Potency, µM (top dose mostly 57.5 µM), usual class: inhibitors | 360,000 tested, 6.9% active; further: nearly all actives have a fitted effect of over 55% in size
Target sequence (P08659 whole entry, looked up): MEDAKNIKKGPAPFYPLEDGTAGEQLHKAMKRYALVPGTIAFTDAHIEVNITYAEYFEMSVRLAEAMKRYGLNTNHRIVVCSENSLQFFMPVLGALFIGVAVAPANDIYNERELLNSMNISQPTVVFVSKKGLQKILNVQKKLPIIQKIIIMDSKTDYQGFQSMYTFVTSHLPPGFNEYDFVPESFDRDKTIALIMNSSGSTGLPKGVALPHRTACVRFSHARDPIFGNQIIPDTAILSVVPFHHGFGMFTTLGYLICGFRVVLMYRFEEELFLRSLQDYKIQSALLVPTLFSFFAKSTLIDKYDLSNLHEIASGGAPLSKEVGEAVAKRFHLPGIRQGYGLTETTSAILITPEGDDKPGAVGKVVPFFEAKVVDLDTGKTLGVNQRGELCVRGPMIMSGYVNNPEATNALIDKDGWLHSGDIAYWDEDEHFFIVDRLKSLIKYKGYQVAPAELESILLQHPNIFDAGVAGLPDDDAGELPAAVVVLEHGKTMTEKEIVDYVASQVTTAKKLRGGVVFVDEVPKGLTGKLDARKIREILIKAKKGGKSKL
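Purified P. pyralis luciferase (10nM final) with 10uM D-luciferin and 10uM ATP (Km levels) in 50mM Tris acetate pH 7.5, 10mM Mg acetate, 0.01% Tween-20, 0.05% BSA; qHTS 6-point titration, ~60 µM downward; luminescence read.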
ELG1 genotox: induces genotoxicity in HEK293T cells with luciferase-tagged ELG1. HEK293T ELG1-luciferase reporter, luminescence, 16 h. Potency, µM (top dose mostly 46 µM), usual class: activators. 330,000 tested, 1.3% active; further: nearly all actives have a fitted effect of over 60% in size
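Quantitative HTS format in 1536-well plates. HEK293T ELG1-luciferase reporter cells receive test compound and are incubated 16 hr at 37 °C, 5% CO2; ONE-Glo added, 30 min room temperature, then luminescence read.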
Numbers stand for hits; 0 = inactive; ? = inconclusive; - = no result given; [ ] = dose if it differs, or a comment. Hits are enriched below; roughly 7.5% of the tested compounds scored in any of these assays. The call rests on the fitted dose curve; in most records, active means well fitted curve in the direction sought with a large enough effect; inconclusive means small, poorly fitted or top-dose-only effect, or another doubt; inactive means no such curve, though single readings can be large; an effect the other way counts as inactive or inconclusive.

SMILES	NPC1 prom act	Rab9 promoter act	Luc counter	SMN2 splice up	FLuc counter	ELG1 genotox
COc1ccc(-n2c(=S)[nH]c3sc4c(c3c2=O)CCN(C)C4)cc1	0	0	-	-	0	0
Cc1ccc(CCNC(=O)CCn2nc(-c3ccc(C)cc3)ccc2=O)cc1	-	-	-	-	0	-
COc1cccc(-c2cn3ncsc3n2)c1	-	-	-	0	15µM	-
CC1CCN(CCCNC(=O)c2cc(Sc3ccc(F)cc3)nc3ccccc23)CC1	-	-	-	-	0	-
Cc1ccc(NC(=O)CSc2nnc(-c3ccc([N+](=O)[O-])cc3)o2)c(C)c1	-	-	-	-	0	-
CC(C)(C)c1ccc(-c2cc(C(=O)NNC(=O)Nc3ccccc3)c3ccccc3n2)cc1	?	0	0	14µM	0.48µM	?
O=C1/C(=C/c2cccnc2)Cc2ccc(Cl)cc21	0	0	-	-	12µM	0
Cc1cccc(OCc2nc(-c3nonc3N)no2)c1C	3.16µM	?	0	10µM	?	10.3µM
CCOc1cc(C(=O)NCc2ccc3c(c2)CCN3C(=O)CC)cc(OCC)c1OCC	-	-	-	0	0	-
COc1cccc(N2CCN(C(=O)Cn3c(-c4cccs4)cc4ccccc43)CC2)c1	-	-	-	-	0	-
Cc1ccccc1CN1c2ccccc2-c2nc(SCC(=O)c3ccccc3)ncc2S1(=O)=O	-	-	-	-	0	-
c1ccc2c(c1)CCN(c1nc3ccccc3n3cnnc13)C2	0	0	0	0	?	0
O=C(Nc1cccc(NC(=O)c2ccccc2Cl)c1)c1ccc([N+](=O)[O-])o1	0	0	-	-	21µM	0
CC(=O)c1cccc(NC(=O)c2cnn(-c3ccccc3)c2C)c1	3.16µM	3.98µM	-	-	9.53µM	?
CC(C)Oc1ccc(CNC(=O)c2cnc3sc(N4CCCCC4)nn3c2=O)cc1	-	-	-	-	0	-
COc1ccc(C(=O)CNc2ccccc2CO)cc1	0	0	0	?	16.9µM	?
c1ccc(-c2cc(-c3ccc(N4CCOCC4)cc3)nc3ccccc23)cc1	0	0	0	0	15µM	0
CCOC(=O)c1noc2nc(C)n(CC(=O)Nc3cc(Cl)ccc3OC)c(=O)c12	-	-	-	-	0	-
Nc1nn(-c2ccccc2)c(N)c1N=Nc1ccc2c(c1)OCO2	?	0.63µM	0	6.3µM	1.7µM	?
CCOc1ccc(NC(=O)Cn2c(=O)n(-c3cccc(Cl)c3)c(=O)c3c2c2cc(C)ccc2n3C)cc1	-	-	-	-	0	-
COC[C@H]1O[C@@H](c2c(OC)cc(OC)cc2OC)[C@H](OC)[C@@H](OC)[C@@H]1OC	-	-	0	0	-	-
O=C1CCc2cc(NS(=O)(=O)c3ccc(F)cc3)cc3c2N1CC3	0	0	-	-	0	?
O=C(O)c1ccccc1SCc1csc(-c2ccccc2)n1	0	?	-	-	?	?
C/C(N)=C(/C#N)C(=O)COC(=O)c1cc2c(s1)CCCC2	0	0	0	0	15µM	?
NC(=O)Cn1c(=O)n(CCCCCC(=O)NCc2ccccc2)c(=O)c2sccc21	-	-	-	0	0	-
SMILES	NPC1 prom act	Rab9 promoter act	Luc counter	SMN2 splice up	FLuc counter	ELG1 genotox
O=C(c1ccc(F)cc1F)N1CCCN(c2nc(-c3ccccc3)ns2)CC1	0	0	-	-	0	0
O=C(CCCn1c2ccccc2c(=O)c2ccccc21)Nc1ccc(F)cc1Cl	-	-	-	0	0	-
Cc1cccc(Cn2cc(SCC(=O)Nc3nccs3)c3ccccc32)c1	?	?	0	0	0	4.1µM
O=C(O)c1ccc(/C=N/Nc2ccc(C(F)(F)F)cn2)cc1	0.398µM	?	0	12.6µM	4.78µM	?
COCc1nc2oc3ccccc3c(=O)c2cc1C(=O)OC	?	4.5µM	-	-	15µM	?
CCCC[n+]1ccc(-c2nc3ccc([N+](=O)[O-])cc3[nH]2)cc1	0	?	0	11.2µM	?	0
COc1cccc(/C=N/NC(=O)CNC(=O)C(c2ccccc2)c2ccccc2)c1O	0	0	-	-	4.8µM	?
Cc1ccsc1C(=O)OCC(=O)c1ccc[nH]1	?	2.82µM	-	-	13.5µM	?
CCc1ccc(C(=O)COC(=O)[C@@H](NC(N)=O)[C@@H](C)CC)cc1	0	?	0	0	1.3µM	?
CC(C)(C)SCCNC(=O)c1ccccc1	?	3.2µM	0	0	?	0
COc1ccc(-c2cc(C(F)(F)F)n3nc(-c4ccc(Cl)cc4)cc3n2)cc1OC	-	-	-	0	0	-
Cc1ccc(CNC(=O)CNS(=O)(=O)c2cccs2)cc1	-	-	-	-	0	-
Cc1cc(N2CCN(C3CCCC3)CC2)n2ncc(-c3ccccc3)c2n1	0	0	0	0	?	?
Cc1noc(C)c1C(=O)OCC(=O)c1cc(C)n(Cc2ccccc2Cl)c1C	?	?	0	0	11µM	16µM
Cc1nn(C)c2c1c(C(F)(F)F)cc(=O)n2Cc1ccc(Br)cc1F	-	-	-	-	0	-
COc1cccc(OCCSc2nnc3sc4ccccc4n23)c1	0	0	0	?	19µM	?
Cc1ccc(NS(=O)(=O)c2ccc(C(=O)NCc3cccnc3)cc2)cc1	0	0	-	-	21µM	?
CC(C)Cc1nnc(NC(=O)c2ccc(N3CCCC3=O)cc2)s1	0	0	-	-	0	0
CC(C)(C)CC(=O)Nc1nnc(-c2cccs2)s1	3.2µM	3.2µM	0	13µM	0	0

Compound activity as filed in PubChem.
